Laboratory results: PubChem BioAssay (NCATS)
Inconclusive results are not listed. Entries that show only a call come without a potency. The source made the active and inactive calls. Calls come from the whole dose curve; as a rule, active = well fitted inhibition curve with a large enough effect; inconclusive = small, poorly fitted or top-dose-only effect; inactive = flat fitted curve, though single readings scatter.

Key:
Experiment in all cases: qHTS profiling for inhibitors of Plasmodium falciparum proliferation (AID 504749); note: nearly all actives have a fitted effect of over 60% in size
Settings in all cases: P. falciparum in erythrocytes, SYBR Green DNA, 72 h; series mostly up to 28.7 µM
CP260 = tested on: CP260
Outline: (§1)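 Infected RBCs, 0.3% parasitemia/2.5% Hct final; cpd 72 h, 37 C, 5% CO2; lysis buffer with saponin/triton/SYBR Green I, o/n RT dark; FI 485/535; norm. to artemisinin (0.29 uM) and DMSO.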

CP262 = tested on: CP262
Outline: as §1

CP265 = tested on: CP265
Outline: as §1

CP266 = tested on: CP266
Outline: as §1

CP268 = tested on: CP268
Outline: as §1

CP269 = tested on: CP269
Outline: as §1

CP286 = tested on: CP286
Outline: as §1

CP291 = tested on: CP291
Outline: as §1

CP297 = tested on: CP297
Outline: as §1

CP305 = tested on: CP305
Outline: as §1
Potency is the fitted concentration of half-maximal effect.

Row | Structure (SMILES) | Potency (CP260) | Potency (CP262) | Potency (CP265) | Potency (CP266) | Potency (CP268) | Potency (CP269) | Potency (CP286) | Potency (CP291) | Potency (CP297) | Potency (CP305)
1 | CCN(Cc1ccc(Cl)nc1)/C(=C/[N+](=O)[O-])NC | inactive | inactive | inactive | inactive | inactive | inactive | inactive | inactive | inactive | inactive
2 | CCCCCCCCCCCC[N+](C)(C)CCOc1ccccc1 | 3.98 µM (active) | 5.36 µM (active) | 6.31 µM (active) | 15.1 µM (active) | 9.53 µM (active) | 10.7 µM (active) | 2.51 µM (active) | 8.49 µM (active) | 13.5 µM (active) | 8.49 µM (active)
3 | NCc1cccnc1 | inactive | inactive | inactive | inactive | inactive | inactive | inactive | inactive | inactive | inactive
4 | c1ccc2nc(N3CCNCC3)ccc2c1 | inactive | inactive | inactive | inactive | inactive | inactive | inactive | inactive | inactive | inactive
5 | CCC1(c2ccccc2)CCC(=O)NC1=O (stereo not given) | inactive | inactive | inactive | inactive | inactive | inactive | inactive | inactive | inactive | inactive
6 | Cc1ncc2n1-c1ccc(Cl)cc1C(c1ccccc1F)=NC2 | inactive | inactive | inactive | inactive | inactive | inactive | inactive | inactive | inactive | inactive
7 | CCC1(CC)C(=O)NC(=O)NC1=O | inactive | inactive | inactive | inactive | inactive | inactive | inactive | inactive | inactive | inactive
8 | CCS(=O)(=O)C(C)(C)S(=O)(=O)CC | inactive | inactive | inactive | inactive | inactive | inactive | inactive | inactive | inactive | inactive
9 | OC(c1ccccc1)(c1ccccc1)C1CCNCC1 | inactive | inactive | inactive | inactive | inactive | inactive | inactive | inactive | inactive | inactive
10 | CN(C)C(=S)SSC(=S)N(C)C | 0.891 µM (active) | 2.13 µM (active) | 3.98 µM (active) | 4.78 µM (active) | 3.01 µM (active) | 2.13 µM (active) | 1.26 µM (active) | 3.01 µM (active) | 4.26 µM (active) | 2.39 µM (active)
11 | C[C@]12Cc3nonc3C[C@@H]1CC[C@@H]1[C@@H]2CC[C@@]2(C)[C@H]1CC[C@]2(C)O | inactive | inactive | inactive | inactive | inactive | inactive | inactive | inactive | inactive | inactive
12 | C[C@]12CC[C@H]3[C@@H](CC=C4C[C@@H](O)CC[C@@]43C)[C@@H]1CC[C@@H]2O | inactive | inactive | inactive | inactive | inactive | inactive | inactive | inactive | inactive | inactive
13 | COP(=S)(OC)Oc1ccc(Sc2ccc(OP(=S)(OC)OC)cc2)cc1 | inactive | inactive | inactive | inactive | inactive | inactive | inactive | inactive | inactive | inactive
14 | COP(=O)(OC)C(O)C(Cl)(Cl)Cl (stereo not given) | inactive | inactive | inactive | inactive | inactive | inactive | inactive | inactive | inactive | inactive
15 | CCC(=O)O[C@H]1CC[C@H]2[C@@H]3CCC4=CC(=O)CC[C@]4(C)[C@H]3CC[C@]12C | inactive | inactive | inactive | inactive | inactive | inactive | inactive | inactive | inactive | inactive
16 | NC(=O)OCCCc1ccccc1 | inactive | inactive | inactive | inactive | inactive | inactive | inactive | inactive | inactive | inactive
17 | CC(C)(C)OC(=O)c1ncn2c1[C@@H]1CCCN1C(=O)c1c(Br)cccc1-2 | inactive | inactive | inactive | inactive | inactive | inactive | inactive | inactive | inactive | inactive
18 | CC(C)NCC(O)c1ccc(N)c(C#N)c1 (stereo not given) | inactive | inactive | inactive | inactive | inactive | inactive | inactive | inactive | inactive | inactive
19 | C[N+]1(CCC(C(N)=O)(c2ccccc2)c2ccccc2)CCCCC1 | inactive | inactive | inactive | inactive | inactive | inactive | inactive | inactive | inactive | inactive
20 | CCOC(=O)NC(O)C(Cl)(Cl)Cl (stereo not given) | inactive | inactive | inactive | inactive | inactive | inactive | inactive | inactive | inactive | inactive
21 | O=C(O)c1nn(Cc2ccc(Cl)cc2Cl)c2ccccc12 | inactive | inactive | inactive | inactive | inactive | inactive | inactive | inactive | inactive | inactive
22 | C[C@H]1C(=O)O[C@@H]2CCN3CC=C(COC(=O)[C@](C)(O)[C@]1(C)O)[C@H]23 | inactive | inactive | inactive | inactive | inactive | inactive | inactive | inactive | inactive | inactive
23 | NC(=O)CN1CCCC1=O | inactive | inactive | inactive | inactive | inactive | inactive | inactive | inactive | inactive | inactive
24 | CN1C(=O)CN=C(c2ccccc2)c2cc([N+](=O)[O-])ccc21 | inactive | inactive | inactive | inactive | inactive | inactive | inactive | inactive | inactive | inactive
25 | CNC(=O)NC(O)C(Cl)(Cl)Cl (stereo not given) | inactive | inactive | inactive | inactive | inactive | inactive | inactive | inactive | inactive | inactive
26 | COP(=O)(OC)OC=C(Cl)Cl | inactive | inactive | inactive | inactive | inactive | inactive | inactive | inactive | inactive | inactive
